# Only some compounds are listed: those with a hit (about 3% of all), similar ones and a draw of the others.
# Bfl-1 A1 inh – inhibitors of the anti-apoptotic protein A1, read as caspase activation; MEF A1-2A-BIM cells, Caspase-Glo 3/7 luminescence, 3 h; percent of clofoctol response, vehicle zero; caspase activation, % (no concentration beside the values); 330,000 compounds, 0.066% hits; AID 2462;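 active means over half of replicate activation scores above 10%, or exactly half above 10 with the replicate mean above 10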
# CHT block – inhibitors of human choline transporter CHT; Q9GZV3; CHT-expressing cells, membrane potential dye, choline response; stronger effect = lower value; B-score at 10 µM; 310,000 compounds, 0.86% hits; AID 488975;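 active means B-score over 3 SD under the library average, and starting fluorescence ratio not unusually high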;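 further: choline stimulus applied at its EC90 after an EC20 pre-addition; B-score computed on integrated fluorescence ratio after choline addition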
# Target sequence (Q9GZV3 whole entry, looked up): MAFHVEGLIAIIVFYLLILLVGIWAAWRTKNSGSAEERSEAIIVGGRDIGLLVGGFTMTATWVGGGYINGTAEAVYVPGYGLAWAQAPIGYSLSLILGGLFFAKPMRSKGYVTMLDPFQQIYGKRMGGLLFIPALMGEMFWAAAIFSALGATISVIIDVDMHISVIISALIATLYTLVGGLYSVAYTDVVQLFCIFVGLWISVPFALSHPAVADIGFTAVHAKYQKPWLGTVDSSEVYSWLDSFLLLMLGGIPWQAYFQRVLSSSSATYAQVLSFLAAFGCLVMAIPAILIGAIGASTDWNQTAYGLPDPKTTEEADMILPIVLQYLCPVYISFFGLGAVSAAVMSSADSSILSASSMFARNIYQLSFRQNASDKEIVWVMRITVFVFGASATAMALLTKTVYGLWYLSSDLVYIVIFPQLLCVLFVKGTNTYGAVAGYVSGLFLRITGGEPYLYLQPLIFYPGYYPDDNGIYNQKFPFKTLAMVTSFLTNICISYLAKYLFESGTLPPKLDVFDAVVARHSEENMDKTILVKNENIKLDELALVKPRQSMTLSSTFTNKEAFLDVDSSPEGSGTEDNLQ
# NLRP3 yeast inh – NALP3 inhibition in yeast; AID 2825; Yeast reconstituted NLRP3/ASC/caspase-1, beta-gal luminescence, 24 h; inhibition, % at 10 µM; 330,000 compounds, 0.39% hits;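 active means inhibition of 50% or more; inactive means inhibition below 50%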;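 further: plate controls were induced DMSO wells for no effect and uninduced yeast grown without galactose for full effect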
# NALP1 yeast inh – inhibitors of NALP1 inflammasome in yeast; 280,000 compounds, 0.61% hits; inhibition, % at 10 µM; S. cerevisiae NALP1/ASC/caspase-1 growth, X-gal OD620, 72 h; in the data active means inhibition mostly above about 24%, no sharp cut-off; inactive means mostly below about 32%
# CHT allo act – allosteric activators of human choline transporter CHT. 310,000 compounds, 0.49% hits. CHT-expressing cells, membrane potential dye, choline EC20; stronger effect = higher value; LV-AA mutant CHT in HEK293 cells. Q9GZV3. B-score at 10 µM;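 active means initial fluorescence not abnormally high and integrated response B-score, plate-corrected, over 3 SD above library mean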
# SUMO Mot1 rescue – SUMOylation pathway inhibition by Mot1-301 growth rescue. S. cerevisiae Mot1-301 growth rescue, ATP luminescence, 38.5C; percent above DMSO median, 100 means doubled. growth rescue, % at 18.8 µM. 320,000 compounds, 1% hits;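 active means every valid replicate shows activation above 250% relative to neutral control wells; inactive means the rest, any valid replicate at or below 250%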;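 further: OY570 slx delta 5 strain wells were the positive control but not used for scaling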
# Yeast Mot1 SUMO – SUMO pathway inhibitors in yeast Mot1-301 growth. AID 493004. 2,300 tested, under 10 active. shares compounds with SUMO Mot1 rescue. S. cerevisiae Mot1-301 galactose growth, ATP luminescence, 24 h; -100 = growth of slx-deleted rescue strain. growth activity, percent, % at 42 µM;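 active means Signal drops as the depositor expects, and the fitted half-maximal dose is no more than ten times the top valid tested dose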;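 further: more negative values mean stronger growth rescue toward the control strain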
# Active calls of the source: *; i = inactive; · = no result given; + = active, no number.
SMILES,Bfl-1 A1 inh,CHT block,NLRP3 yeast inh,NALP1 yeast inh,CHT allo act,SUMO Mot1 rescue,Yeast Mot1 SUMO
Cc1c2c(n3c(nc4ccccc43)c1C#N)N(c1ccccc1)CC2,·,·,·,12.9,·,·,·
O=C(NCCCN1CCN(c2ccccc2F)CC1)Nc1ccccc1[N+](=O)[O-],0.1,i,13.1,-8.1,i,446.5*,-0.1
O=S1(=O)NC(c2ccccc2)CC(CC2CCCCC2)O1 (centres undefined),0.0,i,12.2,24.7,i,943.3*,0.4
Cc1cc(N2CCN(S(=O)(=O)c3ccc(Cl)c(Cl)c3)CC2)c2ccccc2n1,0.9,i,6.9,18.8,i,-0.8,·
NS(=O)(=O)c1cccc(NC(=O)CSc2nc3ccccc3[nH]2)c1,0.8,i,-0.4,10.2,i,8.7,·
Cc1cccc(C)c1NC(=O)C1(N(Cc2ccco2)C(=O)CC2NC(=O)NC2=O)CCCCC1 (centres undefined),-0.6,i,6.0,10.0,i,413.5*,-0.3
COC(=O)c1ccc(/C=N/NC(=O)C(=O)NCC2CCCO2)cc1 (centres undefined),0.3,i,4.1,0.3,i,730.6*,0.8
CCN1C(=O)N(C)[C@@H](c2ccccc2)C(C(=O)OC)=C1C,-0.4,i,12.3,-4.7,i,948.4*,0.5
Fc1ccc(-n2c(CN3CCCCC3)n[nH]c2=S)cc1,-0.6,i,9.3,-25.0,i,3.7,·
CCOCCn1c(-c2ccc(OC)cc2)nc2ccccc21,0.0,i,21.7,-15.0,i,477.2*,0.3
Cn1c(N)c(C(=O)CSc2nnc(NC3CCCCC3)s2)c(=O)n(C)c1=O,·,·,10.9,·,·,·,·
COC(=O)c1ccc(NC(=O)CCN2CCN(c3ccccc3)CC2)cc1,3.7,i,28.5,3.7,i,519.5*,0.1
O=C1OC(Cc2ccccn2)C(O)=C1C1=NCCCN1 (centres undefined),-0.1,i,0.7,22.9,i,374.7*,0.5
COCCCN1C(=O)C(=O)/C(=C(/O)c2ccc(S(=O)(=O)N3CCOCC3)cc2)C1c1cccc(Cl)c1 (centres undefined),0.0,i,18.8,15.0,i,2.8,·
Cc1nc2ccc(NC(=O)CCC3CCCC3)cc2s1,-0.4,i,-1.6,10.7,i,137.4,·
CSc1nnc(NC(=O)c2ccc(S(=O)(=O)N3CCOCC3)cc2)s1,0.0,i,6.8,7.7,i,126.5,·
CN(C)CCN=Cc1c(O)n(-c2ccc(S(=O)(=O)N3CCOCC3)cc2)c(=O)c2ccccc12,·,·,12.9,·,·,·,·
CCc1nn2c(NCCCO)cc(C)nc2c1-c1ccc(F)cc1,0.1,i,18.8,1.2,i,-1.3,·
CCc1ccccc1NC(=S)NNC(=O)c1ccccc1Cl,0.2,i,11.1,-18.4,i,+,0.3
COCCN1C(=O)C(=O)/C(=C(/O)c2ccc(S(=O)(=O)N3CCOCC3)cc2)C1c1cccc([N+](=O)[O-])c1 (centres undefined),2.5,i,17.6,9.5,i,-1.9,·
CC(C)c1ccc(NC(=O)c2ccccc2NC(=O)C2CC=CCC2C(=O)O)cc1 (centres undefined),-0.5,i,16.3,3.1,i,-13.3,·
CC(C)c1nc2n[nH]c(N)c2c2c1CCC2,0.2,i,6.9,0.8,i,408.2*,0.4
CCOC(=O)NC1(Nc2ccc(C)cc2)Oc2ccccc2O1,1.0,i,14.5,40.1,i,444.6*,0.3
COC(=O)c1ccccc1NC(=O)c1cnn2c(C)cc(C)nc12,-0.2,i,24.8,10.1,i,892.3*,0.8
COc1ccc(-c2csc(NC(=O)CS(=O)(=O)c3ccccc3)n2)cc1,-0.4,i,-2.5,·,i,31.4,·
CCOc1ccccc1N1CCN(CC(=O)NC(C)c2ccccc2)CC1 (centres undefined),0.6,i,2.4,-3.6,i,-29.4,·

# Screens (PubChem BioAssay)
